# From PubChem BioAssay
# Peg3 prom inh-1: inhibitors of Peg3 promoter; HeLa PEG-Prom luciferase reporter, luminescence, overnight; inhibition, % at 20 µM; 1.7% of 360,000 active; AID 588405;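 active means inhibition of at least 50% at 20 µM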
# KKLEB tox: reduces viability of KKLEB cystic fibrosis airway cells; KKLEB CF airway cells viability, ATPlite luminescence, overnight; stronger effect = lower value; cells stimulated with P. aeruginosa culture filtrate; activity change (cytotoxicity), % at 5 µM; 0.36% of 360,000 active; AID 602141;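 active means corrected activity change at or below -50% at 5 µM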
# HIF-2a block: blocks HIF-2a reporter activity | inhibition, % at 18.8 µM | 786-0 RCC cells HIF-2a reporter, luciferase luminescence, overnight | AID 624352 | 0.72% of 360,000 active;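 active means inhibition of the luminescence signal of 40% or more relative to plate controls, in a single-dose primary screen at 18.75 µM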
# CHOP inh: CHOP inhibition in unfolded protein response. CHO-K1 CHOP-promoter luciferase, tunicamycin-induced, 15-18 h. 3.8% of 220,000 active. inhibition, % at 10 µM;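 active means compounds that reduced the stress-induced luciferase reporter signal by more than about 70% of percent inhibition, limit read from the data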;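 further: 0% = tunicamycin plus vehicle and 100% = wells without tunicamycin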
# TRPM1 prom inh: inhibitors of MITF-driven TRPM1 promoter in melanoma cells | SK-MEL-5 TRPM1 promoter luciferase, 24 h | inhibition, % at 12.5 µM | 0.83% of 330,000 active | AID 488899;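 active means mean inhibition across replicates of 60% or more, whatever share of single replicates reaches that level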
# CF NFkB block: cystic fibrosis NF-kB activation inhibition | 0.86% of 360,000 active | AID 588850 | KKLEB NF-kB-GFP reporter, PAF-induced, GFP fluorescence overnight | inhibition, % at 5 µM;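 active means at least 50% inhibition at 5 µM, scaled per plate between neutral and stimulator controls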;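 further: PAF is a Pseudomonas aeruginosa culture filtrate used as stimulus; plate controls were PAF-stimulated DMSO wells for no effect and unstimulated DMSO wells for full effect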
# Peg3 prom inh-2: Peg3 promoter inhibition confirmation; shares compounds with Peg3 prom inh-1; HeLa PEG-Prom luciferase reporter, luminescence, overnight; inhibition, % at 20 µM; 84% of 1,300 active;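 active means at 20 µM dose, 40% or more inhibition averaged across four replicates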
# CF NFkB inh conf: confirmation of cystic fibrosis induced NF-kB inhibitors. shares compounds with CF NFkB block. KKLEB CF airway cells, PAF-induced NF-kB-GFP fluorescence, overnight. inhibition, % at 5 µM. 64% of 1,300 active. AID 602472; in the data active means inhibition above about 40%;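 further: stimulus PAF is a Pseudomonas aeruginosa filtrate and not platelet activating factor; plate controls were DMSO wells with stimulus for no effect and unstimulated DMSO wells for full effect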
# Mdm2 MdmX conf: confirmation of inhibitors of human Mdm2/MdmX interaction, set 2. shares compounds with HIF-2a block. SaOS-2 split-luciferase Mdm2/MdmX complementation, luminescence. inhibition, % at 8 µM. 99% of 740 active;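 active means mean inhibition of the luminescence signal across two replicates at or above 26 percent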
# Target sequence (O15151 whole entry, looked up): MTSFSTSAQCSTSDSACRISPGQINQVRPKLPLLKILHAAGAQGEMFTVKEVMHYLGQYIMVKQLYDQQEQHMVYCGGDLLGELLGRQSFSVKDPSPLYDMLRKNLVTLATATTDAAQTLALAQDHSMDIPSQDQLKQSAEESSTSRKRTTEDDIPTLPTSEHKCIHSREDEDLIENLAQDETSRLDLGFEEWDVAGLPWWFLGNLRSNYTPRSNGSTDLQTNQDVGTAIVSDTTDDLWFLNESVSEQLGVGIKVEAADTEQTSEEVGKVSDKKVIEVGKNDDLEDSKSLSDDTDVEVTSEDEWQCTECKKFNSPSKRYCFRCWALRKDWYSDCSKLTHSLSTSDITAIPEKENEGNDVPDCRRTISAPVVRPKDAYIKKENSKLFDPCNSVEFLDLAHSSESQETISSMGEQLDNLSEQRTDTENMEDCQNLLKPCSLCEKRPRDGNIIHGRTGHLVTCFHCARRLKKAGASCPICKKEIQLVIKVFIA
# Target sequence (Q00987 whole entry, looked up): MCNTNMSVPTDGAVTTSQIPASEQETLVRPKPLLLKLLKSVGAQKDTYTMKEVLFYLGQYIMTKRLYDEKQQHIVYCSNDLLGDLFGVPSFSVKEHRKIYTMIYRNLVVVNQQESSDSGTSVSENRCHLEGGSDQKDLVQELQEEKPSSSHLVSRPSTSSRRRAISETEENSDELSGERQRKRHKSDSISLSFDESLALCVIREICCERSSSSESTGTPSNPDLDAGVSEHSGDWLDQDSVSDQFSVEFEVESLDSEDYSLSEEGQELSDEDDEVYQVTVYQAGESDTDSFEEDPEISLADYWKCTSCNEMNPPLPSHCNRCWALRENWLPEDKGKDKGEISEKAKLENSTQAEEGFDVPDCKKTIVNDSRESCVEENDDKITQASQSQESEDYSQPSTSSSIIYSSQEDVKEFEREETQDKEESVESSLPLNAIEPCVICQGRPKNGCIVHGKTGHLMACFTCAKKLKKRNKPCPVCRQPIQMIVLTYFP
# HIF-2a inh conf: confirmation of HIF-2a inhibitors; shares compounds with HIF-2a block; 786-0 RCC cells, HIF-2a luciferase reporter luminescence, overnight; inhibition, % at 18.8 µM; 56% of 1,800 active;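 active means mean inhibition across four replicates of at least 40 percent at the single tested concentration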
# HIF-1a cs: inhibits HIF-1a reporter, a counter-screen for HIF-2a inhibitors | 72% of 1,800 active | MiaPaCa-2 HIF-1a luciferase reporter, desferoxamine, overnight | inhibition, % at 18.8 µM | AID 651589 | shares compounds with HIF-2a block;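 active means mean inhibition of the reporter signal across four replicates at the single tested dose of 50% or more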
# Numbers without * were called inactive; . = not tested or not shown. The list is not random: actives were taken first. Their share in the collection is about 4.3%.
SMILES,Peg3 prom inh-1,KKLEB tox,HIF-2a block,CHOP inh,TRPM1 prom inh,CF NFkB block,Peg3 prom inh-2,HIF-2a inh conf,HIF-1a cs,others
O=[N+]([O-])c1ccc(-c2ccc(/C=N/Nc3nc(NCc4ccccc4)nc(N4CCOCC4)n3)o2)cc1,99*,-90*,59*,-48,77*,51*,80*,16,41,Mdm2 MdmX conf=102*
CCOC(=O)c1c(C)oc2c(F)c(F)c(F)c(F)c2c1=O,105*,-10,64*,.,100*,37,99*,66*,100*,
CCCCCC(=O)O[C@]1(C(C)=O)CC[C@H]2[C@@H]3CCC4=CC(=O)CC[C@]4(C)[C@H]3CC[C@@]21C,15,10,-2,58,0,44,.,.,.,
CC1CCC(C(C)C)C(OC(=O)C[n+]2cc(-c3ccc(Cl)cc3)n3c2CCC3)C1 (stereo not given),22,-25,-9,-3,29,20,.,.,.,
CCCCCc1ccc(OCCCC[n+]2cccc(C)c2)c(CCCCC)c1,97*,-47,95*,89*,79*,58*,97*,33,106*,Mdm2 MdmX conf=102*
Cc1cc(C(=O)CN2C(=O)c3ccccc3S2(=O)=O)c(C)n1CC1CCCO1 (stereo not given),96*,-8,92*,62,83*,-14,93*,98*,104*,
CCC(CO)NCc1ccc(OCC(O)c2ccccc2)c(OC)c1 (stereo not given),-5,-5,11,.,-9,-4,.,.,.,
O=C(C1CCN(C2CCN(CC3CC=CCC3)CC2)CC1)N1CCOCC1 (stereo not given),-6,3,10,-19,-4,6,.,.,.,
CN(C(=O)OC(C)(C)C)c1ccc(-c2nc3ccccc3s2)cc1,90*,-81*,88*,.,94*,28,92*,95*,99*,
COCc1cc(=O)n2[nH]cc(-c3ccsc3)c2n1,20,9,8,.,-2,-6,.,.,.,
COc1ccc(S(=O)(=O)NCC(=O)NCCc2ccc(OC)c(OC)c2)cc1,2,-17,3,.,.,12,.,.,.,
CCCCN1C(=O)/C(=C/C=C2\Oc3ccccc3N2CC)SC1=S,-1,-10,-17,29,-8,-114,.,.,.,
CCOc1ccc(N2C(=O)CC(N(Cc3ccco3)C(=O)CCC(=O)O)C2=O)cc1 (stereo not given),4,-10,16,-4,6,11,.,.,.,
CCc1ccc(C(=O)COC(=O)c2ccccc2OC)cc1,-184,-6,-62,.,-82,0,.,.,.,
Oc1cccc(-c2nc3ccccc3s2)c1,-148,-11,-107,57,-16,-8,.,.,.,
O=C(c1ccc([N+](=O)[O-])s1)N1CCc2ccccc21,-95,10,-39,.,30,-8,.,.,.,
O=C1c2cccc3cc([N+](=O)[O-])cc(c23)C(=O)N1CCN1CCCC1,112*,-20,-50,-138,84*,-190,99*,.,.,Mdm2 MdmX conf=101*
CCCCC[C@@H](/C=C/C1C(=O)C=C[C@H]1C/C=C\CCCC(=O)O)OC(C)=O (stereo not given in full),-19,8,4,.,7,26,.,.,.,
CCOC(=O)c1c(S(=O)(=O)NCC(=O)Nc2cc(C)ccc2OC)c(C)n(C)c1C,8,8,16,.,2,2,.,.,.,
COc1ccc(C(=O)CN2C(=O)c3ccccc3S2(=O)=O)cc1,98*,-5,88*,53,.,8,84*,92*,92*,
CCCCCCCCCCCCCCC(O)C[N+](C)(CCO)CCO (stereo not given),70*,-34,73*,.,3,55*,73*,39,84*,CF NFkB inh conf=56*
Cc1ccc(/C=N/Nc2ccc(C(=O)O)cc2)s1,69*,-4,65*,75*,81*,-10,62*,82*,76*,
Cc1ccc([N+](=O)[O-])cc1NC(=O)c1ccc2c(c1)OCO2,-2,5,-37,1,2,5,.,.,.,
CCOC(=O)Cc1csc(NC(=S)NC(=O)c2cc(OC)c(OC)c(OC)c2)n1,8,2,10,-13,7,-8,.,.,.,
COc1ccc(-c2nsc3c(N4CCCCC4C)ncnc23)cc1 (stereo not given),97*,-46,84*,93*,86*,-4,85*,92*,102*,
SMILES,Peg3 prom inh-1,KKLEB tox,HIF-2a block,CHOP inh,TRPM1 prom inh,CF NFkB block,Peg3 prom inh-2,HIF-2a inh conf,HIF-1a cs,others
O=C(COC(=O)/C=C/c1ccccc1Cl)NC1CCCCCC1,6,1,9,62,-11,4,.,.,.,
Cc1ccc(C(=O)Nc2ncc([N+](=O)[O-])s2)cc1,76*,-6,53*,.,63*,31,56*,80*,93*,
CCCCN(CCCC)Cc1cc(=O)oc2ccccc12,-8,-5,12,.,.,-11,.,.,.,
O=[N+]([O-])c1nn(-c2ccc3c(c2)OCCO3)n(O)c1=Nc1ccc(Cl)cc1,72*,17,61*,50,64*,-8,74*,77*,100*,
Cc1nc(SCC(=O)Nc2nc3ccccc3s2)c(C#N)c(C)c1C,93*,-49,89*,102*,96*,27,90*,95*,105*,Mdm2 MdmX conf=101*
COC(=O)C1C=CC(OC2OC(COC(C)=O)C(OC(C)=O)C(OC(C)=O)C2OC(C)=O)n2c(=O)n(-c3ccccc3)c(=O)n21 (stereo not given),107*,-7,85*,.,95*,80*,101*,93*,106*,CF NFkB inh conf=64*
O=S(=O)(Nc1cccc2ncccc12)c1cccs1,103*,8,65*,.,84*,46,97*,.,.,Mdm2 MdmX conf=103*
Cc1nnsc1C(=O)NC1CCCc2c1cnn2-c1ccc(C(C)(C)C)cc1 (stereo not given),5,-18,-6,.,13,12,.,.,.,
Cc1nc(SCC(=O)c2cc(C)n(C3CC3)c2C)c2ccccc2n1,-7,-11,-5,.,.,2,.,.,.,
OC(COCc1cccs1)CN1CCN(c2cccc(C(F)(F)F)c2)CC1 (stereo not given),14,-4,12,25,-8,3,.,.,.,
O=C(NCCc1ccccc1F)c1ccc2c(c1)OCCO2,106*,-26,91*,.,88*,2,93*,96*,101*,Mdm2 MdmX conf=96*
